Test [1] addresses Tumor necrosis factor receptor superfamily member 10B (Homo sapiens) (UniProt O14763). As to the kind of experiment: caspase-8 TRAIL sensitization, hit retest, confirmation, cell-based, NB7+caspase-8, with/without TRAIL, luminescence panel (AID 651596). Conditions: NB7 neuroblastoma + caspase-8, TRAIL sensitization, luminescence viability, with TRAIL, mean of runs, at 10 µM, stronger effect = higher value; in the data active = activity above about 50%; inactive = the rest.

Assay in test [2]: as above
Conditions: NB7 neuroblastoma + caspase-8, without TRAIL, luminescence viability, without TRAIL, mean of runs, at 10 µM.

Among the data in PubChem BioAssay are activity values, retold here.

Tumor necrosis factor receptor superfamily member 10B (Homo sapiens), sequence (O14763 whole entry, looked up): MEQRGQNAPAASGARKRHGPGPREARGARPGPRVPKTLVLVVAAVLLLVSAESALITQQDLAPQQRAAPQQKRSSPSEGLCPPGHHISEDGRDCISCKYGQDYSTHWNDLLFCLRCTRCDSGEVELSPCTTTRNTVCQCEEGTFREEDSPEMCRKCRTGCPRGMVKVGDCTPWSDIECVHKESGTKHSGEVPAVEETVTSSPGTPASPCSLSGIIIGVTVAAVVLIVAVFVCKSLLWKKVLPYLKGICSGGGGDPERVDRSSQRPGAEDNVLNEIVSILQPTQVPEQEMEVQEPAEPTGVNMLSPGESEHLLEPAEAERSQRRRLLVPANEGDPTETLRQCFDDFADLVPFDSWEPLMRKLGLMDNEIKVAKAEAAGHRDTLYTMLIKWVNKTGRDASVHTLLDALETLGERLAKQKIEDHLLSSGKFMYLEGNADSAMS

As to `CC/C(=N\NC(=O)c1csc(C)c1C)c1cccs1`, the activity is 57.8% in test [1] and 55.5% in test [2].

On to `C=C1CCc2c([nH]c3ccc(OCC(C)C)cc23)C1=O`, for which the activity was 91.8% in test [1] and 99.2% in test [2].

As for `O=C(CCl)N(c1ccccc1)C1CCCCC1`, the figures for the activity in test [1] and in test [2] were 99.4% and 99.8%, respectively.

As for `Cc1csc(NC(=S)NC(=O)c2ccccc2)n1`, the activity was found to be 67.7% in test [1] and 53.1% in test [2].

`COc1cccc(/C=C2\Oc3ccc(O)cc3C2=O)c1O`: the activity in test [1] stood at 66.8%; in test [2] it was 56.4%.

For `COn1c(SCc2ccc(Cl)cc2)nc2ccccc2c1=O`, the activity came out at 67% in test [1] and 47.9% in test [2].

Consider `Cc1ccc(NC(=O)CSc2nn(-c3ccccc3)c(=S)s2)cc1S(=O)(=O)N(C)C`, for which the activity in test [1] amounted to 22.1%; in test [2], 17.6%.

On to `Cc1cccc(-n2ncc3c(N4CCCC4)ncnc32)c1`, for which the activity in test [1] came out at 75.4%; in test [2], 73.6%.

For `COc1ccc(-c2cc(C(=O)N3CCCC3)no2)cc1`, the activity in test [1] worked out at 64.9%; in test [2] it was 59.8%.

As for `COc1ccc2nc(NC(=O)c3ccccc3F)sc2c1`, the results for the activity in test [1] and in test [2] were 78.1% and 73.8%, respectively.

For the molecule `Clc1ccc(CSc2nc3ccncc3[nH]2)cc1`, the activity in test [1] was 96.8%; in test [2], 96.1%.

Turning to `Cc1ccc(C(=O)Nc2nc3ccccc3c(=O)s2)cc1`, the activity was 80.8% in test [1] and 80% in test [2].

In the case of `CCOCc1nc(N)nc(N)c1-c1cccc(Cl)c1`, the activity in test [1] is 46.8%; in test [2], 61.9%.

With `CC(C)(C)C(=O)Nc1cccc(-c2nc3ccccc3c(=O)o2)c1`, the activity in test [1] is 59.2%; in test [2], 61.9%.

As to `CC(C)(C)OC(=O)NCCCC[C@H](NC(=O)c1[nH]cnc1C(=O)N[C@@H](Cc1ccccc1)C(=O)OC(C)(C)C)C(=O)OC(C)(C)C`, the activity in test [1] stood at 84%; in test [2], 64.7%.

`Cc1ccnc(NC(=O)c2sc3ccccc3c2Cl)c1`: the values for the activity in test [1] and in test [2] were 91.6% and 90.8%, respectively.

As to `Cc1ccc(-c2nnc(Nc3ccccc3)o2)cc1`, the activity in test [1] was determined as 59.7%; in test [2], 54.5%.
